Compound activity: PubChem, The Scripps Research Institute Molecular Screening Center
DAX1 inh-1 = inhibitors of DAX1 repression of SF-1 activated StAR promoter | HEK293T StAR-luciferase reporter, SF-1/DAX-1 repression relief | AID 652010 | 370,000 compounds, 1.1% hits | inhibition, % at 6.8 µM;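 active means inhibition above the mean over all tested compounds plus 3 SD, cut at about 3.6% in these data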;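 further: 0% = DAX-1 cells with DMSO and 100% = cells lacking DAX-1 with DMSO; higher inhibition means more luminescence from relief of DAX-1 repression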
DAX1 inh-2 = inhibits human nuclear receptor DAX1 | HEK293 Gal4-DAX1 luciferase reporter, luminescence | inhibition, % at 6.75 µM | 340,000 compounds, 0.99% hits | AID 504766;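 active means inhibition above the mean over all tested compounds plus 3 SD, cut at about 4.2% in these data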;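 further: 0% = DAX1-transfected cells with DMSO and 100% = empty-vector control cells with DMSO; inhibition shows as a rise in luminescence from relieved DAX1 repression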
hcDAF12 agonist = activators of H. contortus DAF-12 nuclear receptor; HEK293 hcDAF-12 lit1-tk-luc reporter, luminescence; 0% DMSO, 100% Δ7-dafachronic acid; activation, % at 6.8 µM; 370,000 compounds, 1.4% hits;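 active means activation above the mean of all tested compounds plus 3 SD, cut at about 5.5% in these data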;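 further: 100% = response to 3 µM Δ7-dafachronic acid high control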
AHR activator = human AHR activation. P35869. 320,000 compounds, 2.5% hits. AID 2796. AHR-responsive luciferase reporter cells, luminescence. activation, % at 5 µM; in the data active means activation above about 47%;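 further: 0% = vehicle wells and 100% = reference agonist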
Target sequence (P35869 whole entry, looked up): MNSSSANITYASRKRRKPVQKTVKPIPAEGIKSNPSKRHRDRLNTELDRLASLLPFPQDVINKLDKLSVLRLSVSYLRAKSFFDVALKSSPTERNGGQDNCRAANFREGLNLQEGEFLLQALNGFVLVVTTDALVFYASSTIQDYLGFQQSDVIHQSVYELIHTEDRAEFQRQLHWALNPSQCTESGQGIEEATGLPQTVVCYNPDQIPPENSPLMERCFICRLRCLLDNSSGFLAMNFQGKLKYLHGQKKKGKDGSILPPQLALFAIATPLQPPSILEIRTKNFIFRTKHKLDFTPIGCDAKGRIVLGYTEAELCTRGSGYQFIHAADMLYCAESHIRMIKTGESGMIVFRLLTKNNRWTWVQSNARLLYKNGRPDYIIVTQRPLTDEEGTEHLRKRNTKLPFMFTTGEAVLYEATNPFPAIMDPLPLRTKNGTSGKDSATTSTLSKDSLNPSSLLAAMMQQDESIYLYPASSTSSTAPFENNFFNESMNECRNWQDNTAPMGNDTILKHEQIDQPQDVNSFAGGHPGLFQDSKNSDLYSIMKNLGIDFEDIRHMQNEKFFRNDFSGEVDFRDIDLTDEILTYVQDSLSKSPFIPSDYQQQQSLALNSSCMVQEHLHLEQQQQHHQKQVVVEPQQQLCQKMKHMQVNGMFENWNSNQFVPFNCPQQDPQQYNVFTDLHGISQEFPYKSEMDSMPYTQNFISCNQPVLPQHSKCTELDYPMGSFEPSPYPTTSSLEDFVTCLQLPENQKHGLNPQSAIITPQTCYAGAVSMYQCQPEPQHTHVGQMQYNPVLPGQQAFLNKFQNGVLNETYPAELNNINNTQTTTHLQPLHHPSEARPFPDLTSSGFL
hgDAF12 agonist = hgDAF-12 agonism, primary luciferase screen; activation, % at 6.8 µM; 370,000 compounds, 1.8% hits; AID 687014; HEK293 GAL4-hgDAF12 UAS-luciferase reporter, agonist luminescence; normalized to butyrate control;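 active means activation above a cutoff set at the mean of all screened compounds plus 3 SD, cut at about 10% in these data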;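 further: 0% = DMSO wells and 100% = sodium butyrate wells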
ssDAF12 agonist = S. stercoralis DAF-12 activation, primary screen; activation, % at 6.8 µM; 370,000 compounds, 1% hits; HEK293 ssDAF-12/GRIP1 lit1-tk-luc reporter, luminescence; % of 3 µM dafachronic acid response;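 active means activation above the mean over all tested compounds plus 3 SD, cut at about 0.9% in these data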;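 further: 0% = DMSO-only wells and 100% = 3 µM delta7-dafachronic acid wells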
* = called active by the depositor; / = no result shown. Compounds with a hit are over-represented: about 5.7% of the library has one in this group of screens.

SMILES	DAX1 inh-1	DAX1 inh-2	hcDAF12 agonist	AHR activator	hgDAF12 agonist	ssDAF12 agonist
O=C1c2ccccc2CN1CCSC(=S)N1CCSCC1	/	/	/	5	/	/
CC(=Nc1cccc(O)c1)c1sc2ccccc2c1O	2	3	3	1	8	1.5*
Cn1c(/C(C#N)=C/c2ccc(O)cc2)nc2ccccc21	1	5.5*	0	2	7	1.2*
CC(C)OC(=O)Nc1ccc2c(c1)N(C(=O)N1CCN(C)CC1)c1ccccc1CC2	1	2	2	1	4	0
Cc1sc(NC(=O)c2ccc(F)cc2)c(CN2CCCCCC2)c1C	2	0	5	33	11*	0
O=C(CNS(=O)(=O)c1ccccc1Br)OCC(=O)N1CCc2ccccc21	1	1	0	3	0	-1
O=c1cc(-c2ccccc2)oc2cccc(O)c12	1	4.9*	-1	/	4	0
Cc1ccc(OCc2cc(C(=O)N3CCC(C(O)C(C)C)CC3)no2)cc1C (centres undefined)	0	0	1	3	1	-1
COc1ccc(CNC(=O)Nc2cccc(C(F)(F)F)c2)cc1OC	-1	-1	-3	12	-4	-2
COc1ccc(-n2c(O)c(C=NCc3ccccn3)c3ccccc3c2=O)c(OC)c1	0	1	6.1*	4	0	-1
COc1ccc(N2CCN(c3nc(NCCc4ccc(OC)c(OC)c4)nc(OC)n3)CC2)cc1	-1	-2	-3	10	-1	-2
COc1ccc2[nH]c(=O)c(CNc3ccccc3)cc2c1	2	4.5*	4	3	10	0
O=S(=O)(NCCCc1ccccc1)c1ccc(Cl)cc1	0	-1	1	1	-3	-1
O=C(OCc1cnc(Cl)s1)c1ccc(Cl)cc1	0	1	0	1	2	-1
CCOc1ccccc1Nc1nc2ccccc2[nH]1	0	-1	-1	50*	4	-1
CC(=O)c1cc2c(cc1NC(=O)C1CN(C(C)=O)c3ccccc3O1)OCO2 (centres undefined)	-1	0	4	53*	0	0
Cc1nnc2c(N3CCN(CCO)CC3)nc3ccccc3n12	0	1	-2	2	1	-1
CC(C)(C)NC(=O)C(c1ccccc1F)n1c(=O)c(-c2ccco2)nc2ccccc21 (centres undefined)	4.3*	/	1	/	2	-1
OCC1OC(n2nc3ccccc3n2)C(O)C(O)C1O (centres undefined)	0	1	-3	0	0	-1
CC(=O)c1cccc(Nc2ncnc3ccc(Br)cc23)c1	0	-2	-1	74*	3	-2
O=C(O)c1ccccc1SC1CC(=O)N(c2ccccc2)C1=O (centres undefined)	0	1	6.0*	0	2	-1
CCC(=O)NC(=S)Nc1ccc(OC)cc1OC	0	0	-3	70*	4	-2
O=C(CSc1ccc2nnc(-c3ccccn3)n2n1)Nc1nccs1	0	1	-1	55*	1	-1
COc1cc(NC(=O)c2noc3c2CCCC3)c(OC)cc1Cl	/	0	/	55*	/	/
S=C(NCCc1ccccc1)NCCc1ccccc1	1	1	4	8	8	1
SMILES	DAX1 inh-1	DAX1 inh-2	hcDAF12 agonist	AHR activator	hgDAF12 agonist	ssDAF12 agonist
Cc1ccc(C)c2c(N)c3c(nc12)CCCCC3 (tested in a mixture with another compound)	1	0	1	47*	2	0
Cc1ccccc1C(=O)Nc1ccc2c(c1)C(=O)NC2=O	0	2	0	10	3	-1
Cc1ccc(C(=O)NCc2ccco2)cc1S(=O)(=O)N1CCCCC1	0	1	-3	3	-1	-1
Cc1ccc(CNC(=O)COC(=O)Cc2ccc(-c3ccccc3)cc2)cc1	-1	4	0	-1	-1	-1
COc1ccc(C(=O)Nc2nccs2)cc1[N+](=O)[O-]	0	2	0	12	3	-1
O=C(Nc1cccc(Cl)c1)OCCOc1ccccc1	0	6.0*	1	/	4	-1
Oc1ccc(-c2nc3ccccc3s2)c(O)c1	3	1	1	8	8	0
